HCV inh: blocks hepatitis C virus; Huh7.5.1 HCVcc-Cre infection, luciferase reporter, 44 h; Potency, µM (titrated, usually from 41.8 µM), for the others: at the highest dose activity change, negative = inhibition, most hits filed as inhibitors; 340,000 compounds, 3.4% hits; AID 651820; also: potency is read from the fitted curve at half-maximal effect
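A cell-based infection assay in which seeded cells (1,000 per well) receive test compound after 4 h, are inoculated with HCVcc-Cre at approximately 0.5 moi, and are incubated 44 h before luminescence detection.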
AmpC inh detg: inhibitors of E. coli AmpC beta-lactamase with detergent; P00811; AmpC hydrolysis of nitrocefin, absorbance 480 nm, 0.01% Triton; Potency, µM (series often up to 114 µM), for the others: top-dose activity change, negative = inhibition, most hits filed as inhibitors; 370,000 compounds, 0.041% hits; AID 485294;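 also: potency is read from the fitted curve at half-maximal effect; 0% = no-compound wells and -100% = no-enzyme wells; nearly all actives have a fitted effect of over 25% in size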
Target sequence (P00811 whole entry, looked up): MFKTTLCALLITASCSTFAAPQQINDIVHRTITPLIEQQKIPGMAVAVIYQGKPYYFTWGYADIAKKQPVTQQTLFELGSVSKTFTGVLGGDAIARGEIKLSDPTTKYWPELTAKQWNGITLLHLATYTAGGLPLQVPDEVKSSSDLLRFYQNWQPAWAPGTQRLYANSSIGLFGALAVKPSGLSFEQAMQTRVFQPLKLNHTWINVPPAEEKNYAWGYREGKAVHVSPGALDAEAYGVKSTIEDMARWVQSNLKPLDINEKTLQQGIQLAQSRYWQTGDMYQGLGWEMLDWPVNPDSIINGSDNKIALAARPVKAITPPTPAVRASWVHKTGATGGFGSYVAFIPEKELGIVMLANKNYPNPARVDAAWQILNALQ
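20 mM phosphate pH 7.0 + 0.01% (detergent screen) or 0.0001% Triton X-100; 5.3 nM AmpC reagent; cpd preinc 15 min RT; nitrocefin (800 uM stock) to start; A480 q20 s × 4 min; Activity was normalised to no-enzyme and no-compound control wells.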
FMDV antiviral: foot and mouth disease virus antiviral activity; FMDV antiviral cell-based qHTS; Potency, µM (highest dose often 57.9 µM), for inactives: at the highest dose activity change, negative = inhibition, hits mostly inhibitors; 410,000 compounds, 1.2% hits; AID 1159524; calls by dose curve; tested in HEK293T cells; also: read-out not given here; potency is read from the fitted curve at half-maximal effect; nearly all actives have a fitted effect of over 45% in size
AmpC no deterg: inhibitors of E. coli AmpC beta-lactamase without detergent; P00811; AmpC nitrocefin hydrolysis, absorbance 480 nm, 0.0001% Triton; AID 485341; Potency, µM (highest dose often 57.1 µM), without a hit: at the highest dose activity change, negative = inhibition, actives largely listed as inhibitors; 330,000 compounds, 0.52% hits;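 also: potency is read from the fitted curve at half-maximal effect; plate controls were no compound for no effect and no enzyme for full effect; nearly all actives have a fitted effect of over 20% in size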
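20 mM phosphate pH 7.0 + 0.01% (detergent screen) or 0.0001% Triton X-100; 5.3 nM AmpC reagent; cpd preinc 15 min RT; nitrocefin (800 uM stock) to start; A480 q20 s × 4 min; Activity was normalised to no-enzyme and no-compound control wells.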
HCMV antiviral: inhibitors of human cytomegalovirus | HFF cells, HCMV-luciferase reporter, 72 h; hits give low values | activity change, negative = inhibition, % at 57.5 µM | 410,000 compounds, 4.5% hits | AID 1259415; in the data active = activity change below about -60%; inconclusive = no clear call, values can overlap the other calls; inactive = above about -39%
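Human foreskin fibroblasts infected with luciferase-reporter HCMV at MOI 1 PFU/cell, compounds at two doses. Luciferase measured 72 h post infection; normalized to buffer-only basal and Salinomycin (10uM) controls.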
The depositor's hits bear a star; ? = inconclusive; . = not tested or not shown; ! = a repeat was not active; [ ] = remark or other dose. Rows were chosen to be rich in hits. Some 7.3% of all compounds tested hit in one or more screens of this group. Unless noted, calls follow the shape of the dose curve; as a rule, active = well fitted curve in the direction sought with a large enough effect; inconclusive = small, poorly fitted or top-dose-only effect, or another doubt; inactive = no such curve, though single readings can be large; an effect the other way counts as inactive or inconclusive. Unless noted, % is scaled to controls: 0 for no effect and ±100 for the full control effect.

SMILES	HCV inh	AmpC inh detg	FMDV antiviral	AmpC no deterg	HCMV antiviral
COC(=O)c1ccc2[nH]c3c(c2c1)CC(C)CC3 (stereo not drawn)	?	0%	58%	-20%	-23
CS(=O)(=O)c1cccc(C(=O)Nc2cccc(-c3nc4ccccc4[nH]3)c2)c1	-18%	-9%	11%	18µM*	5
O=C(Nc1ccccc1)c1ccc2c(c1)CCN2S(=O)(=O)c1ccccc1	?	-2%	7%	-46%	10
COc1ccccc1NC(=O)N[C@H]1CC[C@@]23CCCN2C(=O)CCC[C@H]3[C@H]1C	.	.	.	.	0
c1ccc(Cn2c(-c3ccccc3)c[n+]3c2SCCC3)cc1	2.5µM*	-4%	-13%	-4%	?
COc1ccc(OC)c(CCNC(=O)Cc2ccc(NC(=O)C3=C(C)OCCS3)cc2)c1	.	.	17%	.	-19
Cc1cc(C)nc(-n2nc(C)c3c2NC(=O)CC3c2cc(F)ccc2F)n1 (stereo not drawn)	.	24%	-25%	.	-18
C[N+](C)(C)CC1CCCC(C[N+](C)(C)C)C1=O (stereo not drawn)	2.2µM*	.	?	.	-28
C/C(Cn1cnc([N+](=O)[O-])n1)=N\NC(=O)c1cccc(F)c1	11µM*	-12%	39%	-29%	19
CCOC(=O)C1=C(C)NC(=S)NC1c1ccc(-c2cccc(Cl)c2C)o1 (stereo not drawn)	6.3µM*	-8%	?	-55%	-9
CC(C)(C)c1ccc(Oc2ccc(NC(=O)c3cccs3)cn2)cc1	?	-11%	13µM*	-46%	?
Cn1c(=O)c2c(-c3ccc(Cl)cc3)ccnc2n(C)c1=O	.	-3%	0%	.	-5
CCN1CCN(CCCNC(=O)CNC(=O)c2nn(-c3ccc(OC)cc3OC)c(=O)c3ccccc23)CC1	6%	2%	44%	-11%	10
COc1ccc(-c2csc(N)n2)cc1	?	?	41%	-9%	-7
Clc1cccc(Cc2c(-c3ccco3)nc3ccc(Cl)cn23)c1	.	.	40µM*	.	-18
CN(C)/C=N/c1ncc(C(=O)c2ccc(Cl)cc2Cl)s1	?	-8%	-12%	37%	-61*
CCc1nnc(NC(=O)c2nc(SC)ncc2Cl)s1	.	13%	-14%	.	24
Cc1ccc(S(=O)c2snnc2C)cc1 (stereo not drawn)	3%	?	-3%	-15%	18
Cc1ccc(Cl)cc1NC(=O)c1oc2ccc(S(=O)(=O)N(C)C3CCCCC3)cc2c1C	.	-5%	-9%	.	-10
Cn1cc(/C=C2/SC(=O)N(c3ccccc3)C2=O)c2ccccc21	-7%	2%	34%	-12%	62
N#C/C(=C\c1c[nH]c2ccc(Br)cc12)c1ccccn1	11µM*	4%	-17%	-3%	.
Cc1cccc(N2C(=O)c3cccc4c(N(C)CCO)ccc(c34)C2=O)c1	11µM*	?	?	16%	.
COc1cccc(Cc2nc3cccnc3n2C2CCN(Cc3ccc(C)s3)CC2)c1	.	.	2%	.	.
CCOc1ccccc1CNC(=O)C1CCN(S(=O)(=O)c2ccc3[nH]c(=O)ccc3c2)CC1	.	1%	-4%	.	6
CCC1CN(CCNC(=O)c2cccc3nccnc23)Cc2cc(OC)ccc2O1 (stereo not drawn)	.	.	-11%	.	.
Cc1cc(N)n2ncc(-c3ccc(Cl)cc3)c2n1	?	-1%	47%	-10%	261
CCN(CC)CCCNC(=O)c1nn2c(C(F)(F)F)cc(-c3ccccc3)nc2c1Cl	4µM*	-13%	-16%	-3%	0
COc1ccc2c3c(n(C)c2c1)[C@@H](CO)N(S(=O)(=O)c1ccccc1)CC31CCN(C)CC1	.	.	.	.	81
CC(C)C(=O)OC/C(O)=C(\C#N)c1nc2ccccc2[nH]1	2%	8%	6%	-32%	-65*
